Test [1] is described as follows: Nuclear factor erythroid 2-related factor 2/antioxidant responsive element (Nrf2/ARE) small molecule agonists: qHTS cell viability counter screen in human keratinocytes (AID 1919968; active means well fitted curve in the direction sought with a large enough effect in the repeat runs; an effect the other way counts as inactive or inconclusive; further: nearly all actives have a fitted effect of over 55% in size; further: potency means the concentration at half of the fitted maximal effect). The gist of the method: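 Seed 1,500 KeratinoSens cells per well, then incubate 5 h at 37 C/5% CO2. Add compounds in DMSO and incubate 23 h. Add CellTiter-Fluor, wait 1 h and read fluorescence.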

A short description of test [2]: Nuclear factor erythroid 2-related factor 2/antioxidant responsive element (Nrf2/ARE) small molecule agonists: luciferase reporter gene qHTS assay in human keratinocytes (AID 1919969). Further: nearly all actives have a fitted effect of over 35% in size. Further: potency means the concentration at half of the fitted maximal effect.
Test [3] addresses Gonadotropin-releasing hormone receptor (Homo sapiens) (UniProt P30968). The experiment in a line: Human gonadotropin-releasing hormone receptor (GnRHR) small molecule agonists, calcium flux assay in GnRHR-HEK293 cells (AID 1920063). Further: nearly all actives have a fitted effect of over 35% in size. The method in brief: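 Cells: HEK293 stably expressing human GnRHR. Steps: overnight (18 h) culture, 1 h calcium dye loading at 37 C, compound addition, kinetic fluorescence read at 480/540 nm. Each compound tested at 15 concentrations in triplicate.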
On the technique in general: Calcium flux is commonly read through the fluorescence of an indicator in the cells.

The target in test [4] is KiSS-1 receptor (Homo sapiens) (UniProt Q969F8). The experiment in a line: Human kisspeptin (KISS1R) small molecule agonists, calcium flux assay in KISS1R-HEK293 cells (AID 1920064; active means well fitted curve in the direction sought with a large enough effect in the repeat runs; an effect the other way counts as inactive or inconclusive). The method in brief: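 Cells plated and incubated 18 h; dye added, 1 h at 37 C; compounds in DMSO pinned in; signal read at 480/540 nm every second for 3 min. Each compound tested at 15 concentrations in triplicate.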
Sequence of KiSS-1 receptor (Homo sapiens) (Q969F8 whole entry, looked up): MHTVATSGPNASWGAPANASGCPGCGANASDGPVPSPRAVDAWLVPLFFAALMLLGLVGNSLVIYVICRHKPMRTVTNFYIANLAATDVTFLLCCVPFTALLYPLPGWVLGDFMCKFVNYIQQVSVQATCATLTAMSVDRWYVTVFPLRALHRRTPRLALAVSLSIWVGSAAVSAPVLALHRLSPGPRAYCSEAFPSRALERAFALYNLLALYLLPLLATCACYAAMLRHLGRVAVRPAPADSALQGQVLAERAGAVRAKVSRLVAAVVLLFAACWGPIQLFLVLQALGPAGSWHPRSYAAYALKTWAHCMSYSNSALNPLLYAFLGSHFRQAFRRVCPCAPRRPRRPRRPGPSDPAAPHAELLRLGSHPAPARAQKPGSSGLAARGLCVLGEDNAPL

Test [5] in a line: G protein-coupled receptor (GPCR) small molecule agonists, calcium flux assay: HEK293 wild type cell line counter screen (AID 1920065). The method in brief: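 Counter-screen of the Tox21 10K library for non-specific calcium release: dye-loaded cells received compounds in DMSO and were monitored by kinetic fluorescence (480/540 nm, 3 min). Fifteen concentrations, run in triplicate.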

Test [6] can be described thus: p53 small molecule agonists, cell-based qHTS assay with human liver microsomes (AID 1963577).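 Further: p53 response element beta-lactamase reporter cells with liver microsomes plus NADPH.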 The method in brief:
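In this qHTS, p53 response-element beta-lactamase cells receive test compound together with a microsome/NADPH activating system (0.5 mg/mL final each) and are incubated 16 h at 37 C before LiveBLAzer fluorescence detection.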
Background: In qHTS, concentration-response curves come from the screen itself.

Test [7] can be described thus: p53 small molecule agonists, cell-based qHTS assay with rat liver microsomes (AID 1963578). The method in brief: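 Agonist mode in p53RE-bla reporter cells, with compounds co-incubated 16 h at 37 C alongside 0.5 mg/mL rat liver microsomes and 0.5 mg/mL NADPH (final), followed by a 2 h LiveBLAzer detection step.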
The nature of test [8]: p53 small molecule agonists, cell-based qHTS assay with human liver microsomes: qHTS cell viability counter screen (AID 1963579). Further: nearly all actives have a fitted effect of over 45% in size. The method in brief: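 Metabolically activated exposure: compounds, human liver microsomes and NADPH (0.5 mg/mL final apiece) were added to p53RE-bla cells seeded 5 h earlier, left 16 h at 37 C, and then assessed for viability by CellTiter-Glo luminescence.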

Test [9] in a line: p53 small molecule agonists, cell-based qHTS assay with rat liver microsomes: qHTS cell viability counter screen (AID 1963580). Further: nearly all actives have a fitted effect of over 45% in size. The method in brief: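 In HCT-116 cells carrying a p53 response element-bla reporter, compounds were metabolically activated in situ by rat liver microsomes with NADPH over 16 h. Cell ATP content then served as the cytotoxicity measure.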
Test [10] in a line: p53 small molecule agonists, cell-based qHTS assay (AID 1963582; active means well fitted activation curve with a large enough effect in the signal ratio in the repeat runs, not every such curve was filed as active; the % refers to the signal ratio). The gist of the method:
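Quantitative HTS in p53RE-bla cells: after a 5 h settling period, compounds delivered in DMSO were left on cells for 16 h at 37 C, and reporter induction was measured as fluorescence following 2 h substrate loading.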

In test [11] the target is 5-hydroxytryptamine receptor 2A (Homo sapiens) (UniProt P28223). Nature of the test: 5-hydroxytryptamine receptor 2A (HTR2A) small molecule agonists, cell-based qHTS assay (AID 1963587). Further: nearly all actives have a fitted effect of over 30% in size. The gist of the method:
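HTR2A-CHO cells, plated 18 h at 37 C/5% CO2, dye-loaded 1 h at 37 C; compounds in DMSO added by pin tool (agonist mode). Intracellular calcium flux read as kinetic fluorescence on FDSS over 2 min at 1 s intervals.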

The target in test [12] is Muscarinic acetylcholine receptor M1 (Homo sapiens) (UniProt P11229). Nature of the test: Cholinergic receptor muscarinic 1 (CHRM1) small molecule antagonists, cell-based qHTS assay (AID 1963588). Further: nearly all actives have a fitted effect of over 40% in size. The method in brief:
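CHRM1-CHO calcium-flux assay, antagonist mode. Cells were seeded 18 h, dye-loaded 1 h at 37 C and given compound for 5 min at RT, then acetylcholine was added at 50nM. FDSS fluorescence was read 3 min; 15 concentrations, three runs.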

For test [13] the target is unchanged. The experiment in a line: Cholinergic receptor muscarinic 1 (CHRM1) small molecule agonists, cell-based qHTS assay (AID 1963589). Further: nearly all actives have a fitted effect of over 35% in size. The method in brief:
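Agonist-mode qHTS in CHO cells stably carrying human muscarinic M1. Intracellular calcium is tracked by fluorescence every second after compound transfer; each compound runs at 15 concentrations in three independent runs.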

Test [14] in a line: cAMP Responsive Elements (CRE) small molecule agonists, cell-based qHTS assay (AID 1963590). The method in brief:
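Agonist mode qHTS in CRE-bla HEK 293T cells: compounds dosed from DMSO for 3 h at 37 C/5% CO2, followed by LiveBLAzer B/G FRET substrate for 2 h at room temperature.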

Test [15] is described as follows: cAMP Responsive Elements (CRE) small molecule antagonists, cell-based qHTS assay (AID 1963591; active means well fitted inhibition curve with a large enough effect in the signal ratio in the repeat runs, not every such curve was filed as active; the % refers to the signal ratio). The method in brief:
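Antagonist mode: test compounds are co-incubated with the adenylyl cyclase activator NKH477 (0.25 uM final) on CRE-bla HEK293T cells for 3 h at 37 °C, followed by LiveBLAzer substrate loading.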

Test [16] concerns the target Beta-2 adrenergic receptor (Homo sapiens) (UniProt P07550). The experiment in a line: Adrenergic beta2 receptor (ADRB2) small molecule antagonists, cell-based qHTS assay (AID 1963592). Further: series mostly up to about 92 µM; nearly all actives have a fitted effect of over 50% in size. The gist of the method: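 Cells (CHO, stable ADRB2 overexpression) incubated 18-20hr at 37C; compounds added from DMSO; agonist mix (1nM isoproterenol, 100uM IBMX, 25uM Ro-20-1724) added; 0.5hr RT; d2-cAMP and anti-cAMP-cryptate added; 1hr RT; 665/615 nm read.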

For test [17], the target named is D(2) dopamine receptor (Homo sapiens) (UniProt P14416). The experiment in a line: Dopamine D2 receptor (DRD2) small molecule antagonists, cell-based qHTS assay (AID 1963595; active means well fitted inhibition curve with a large enough effect in the signal ratio in the repeat runs, with a control signal flat; the % refers to the signal ratio). The method in brief:
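In this cell-based antagonist screen, compounds act for 10 min at room temperature before a 30 min challenge with 12 nM quinpirole and 200 nM NKH477. cAMP is quantified by HTRF competition in DRD2-HEK293 cells containing 0.1 mM Ro20-1724.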

The target of test [18] is 5-hydroxytryptamine receptor 2A (Homo sapiens) (UniProt P28223). The experiment in a line: 5-hydroxytryptamine receptor 2A (HTR2A) small molecule antagonists, cell-based qHTS assay (AID 1963586). Further: nearly all actives have a fitted effect of over 45% in size. The gist of the method:
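Antagonist-mode intracellular calcium assay: DOI (4 nM) added after 5 min compound pre-incubation at room temperature to dye-loaded HTR2A-CHO cells. Fluorescence followed for 3 min, sampled every second.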

The target in test [19] is D(2) dopamine receptor (Homo sapiens) (UniProt P14416). The experiment in a line: Dopamine D2 receptor (DRD2) small molecule agonists, cell-based qHTS assay (AID 1963594). Further: nearly all actives have a fitted effect of over 35% in size. The gist of the method:
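HEK293 cells stably expressing DRD2 were cultured 24 h at 37 C, then given Ro20-1724 (0.1 mM final) and compounds for 10 min at room temperature. NKH477 (200nM) was then added for 30 min. cAMP was read by HTRF.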

Values without a mark were called inactive. Inconclusive results are not listed. Active and inactive are the calls of the source. Unless noted, the call rests on the fitted dose curve.

Sequence of D(2) dopamine receptor (Homo sapiens) (P14416 whole entry, looked up): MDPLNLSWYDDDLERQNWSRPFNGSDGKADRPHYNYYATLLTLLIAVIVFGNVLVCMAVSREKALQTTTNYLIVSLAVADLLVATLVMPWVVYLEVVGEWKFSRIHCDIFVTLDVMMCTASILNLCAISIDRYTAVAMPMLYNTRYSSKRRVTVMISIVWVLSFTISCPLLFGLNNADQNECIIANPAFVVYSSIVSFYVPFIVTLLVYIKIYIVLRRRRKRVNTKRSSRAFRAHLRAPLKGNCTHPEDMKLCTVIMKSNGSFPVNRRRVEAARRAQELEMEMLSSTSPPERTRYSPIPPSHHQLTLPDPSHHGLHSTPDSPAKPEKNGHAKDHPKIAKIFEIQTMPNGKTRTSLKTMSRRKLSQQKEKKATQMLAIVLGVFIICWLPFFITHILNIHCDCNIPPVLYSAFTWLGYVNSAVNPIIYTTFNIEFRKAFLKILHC
Sequence of Muscarinic acetylcholine receptor M1 (Homo sapiens) (P11229 whole entry, looked up): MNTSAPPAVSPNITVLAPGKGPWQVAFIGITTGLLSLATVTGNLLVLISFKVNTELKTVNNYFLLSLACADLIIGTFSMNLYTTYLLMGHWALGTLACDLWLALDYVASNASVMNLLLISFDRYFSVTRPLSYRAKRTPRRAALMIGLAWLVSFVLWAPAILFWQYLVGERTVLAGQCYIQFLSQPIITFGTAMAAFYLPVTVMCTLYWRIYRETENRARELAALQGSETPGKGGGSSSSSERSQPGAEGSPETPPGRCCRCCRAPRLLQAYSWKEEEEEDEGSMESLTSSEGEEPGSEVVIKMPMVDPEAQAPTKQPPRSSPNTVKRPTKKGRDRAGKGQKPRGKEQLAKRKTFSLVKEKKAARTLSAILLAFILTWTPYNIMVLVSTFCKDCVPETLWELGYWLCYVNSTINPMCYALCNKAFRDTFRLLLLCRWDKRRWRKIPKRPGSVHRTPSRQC
Sequence of 5-hydroxytryptamine receptor 2A (Homo sapiens) (P28223 whole entry, looked up): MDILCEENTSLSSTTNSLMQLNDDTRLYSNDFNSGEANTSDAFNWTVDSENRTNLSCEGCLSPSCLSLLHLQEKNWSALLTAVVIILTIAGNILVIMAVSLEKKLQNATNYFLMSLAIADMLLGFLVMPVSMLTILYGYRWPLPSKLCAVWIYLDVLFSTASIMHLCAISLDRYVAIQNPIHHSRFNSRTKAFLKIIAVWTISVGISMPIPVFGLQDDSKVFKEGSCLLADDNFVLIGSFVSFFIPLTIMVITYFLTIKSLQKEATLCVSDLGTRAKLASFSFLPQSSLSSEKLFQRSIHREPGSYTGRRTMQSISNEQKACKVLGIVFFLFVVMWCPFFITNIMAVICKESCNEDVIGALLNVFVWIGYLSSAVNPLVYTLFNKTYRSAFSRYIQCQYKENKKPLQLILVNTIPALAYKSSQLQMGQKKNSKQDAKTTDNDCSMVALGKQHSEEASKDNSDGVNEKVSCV
Sequence of Gonadotropin-releasing hormone receptor (Homo sapiens) (P30968 whole entry, looked up): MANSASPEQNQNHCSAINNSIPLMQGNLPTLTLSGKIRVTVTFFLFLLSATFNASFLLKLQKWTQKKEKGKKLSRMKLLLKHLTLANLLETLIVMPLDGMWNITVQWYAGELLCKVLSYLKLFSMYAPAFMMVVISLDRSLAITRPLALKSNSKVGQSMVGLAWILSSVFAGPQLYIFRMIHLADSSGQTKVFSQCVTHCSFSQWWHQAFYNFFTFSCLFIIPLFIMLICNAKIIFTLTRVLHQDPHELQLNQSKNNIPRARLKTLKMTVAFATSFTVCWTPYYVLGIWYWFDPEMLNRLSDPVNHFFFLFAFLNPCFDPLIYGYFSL
Sequence of Beta-2 adrenergic receptor (Homo sapiens) (P07550 whole entry, looked up): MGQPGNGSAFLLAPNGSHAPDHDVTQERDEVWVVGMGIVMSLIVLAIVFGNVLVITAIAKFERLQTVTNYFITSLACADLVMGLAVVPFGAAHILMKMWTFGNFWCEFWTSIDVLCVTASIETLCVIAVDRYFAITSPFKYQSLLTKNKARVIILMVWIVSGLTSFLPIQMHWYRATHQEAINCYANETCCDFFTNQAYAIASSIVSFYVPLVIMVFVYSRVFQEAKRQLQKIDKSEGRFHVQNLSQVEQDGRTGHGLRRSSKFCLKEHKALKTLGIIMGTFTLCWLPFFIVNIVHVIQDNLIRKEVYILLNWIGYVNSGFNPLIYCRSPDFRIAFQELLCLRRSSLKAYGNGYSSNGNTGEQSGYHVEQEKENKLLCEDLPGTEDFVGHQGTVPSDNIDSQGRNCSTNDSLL

Consider `Cc1ccc(=O)n(-c2ccccc2)c1`, for which the Potency result in test [1], in [2], in test [3], in test [6], in test [7] and in test [8] was “inactive” in each case. Also, the Potency entry in test [9], in test [10], in test [11], in test [12], in [13] and in [14] was “inactive” each time. In addition, the Potency result in test [15], in test [16] and in test [17] was “inactive” throughout. In addition, the outcome in test [4] and in test [5] was inactive.

Turning to `NC(N)=NC(=O)Cc1c(Cl)cccc1Cl`, the Potency result in test [1], in test [2], in test [3], in test [6], in [7] and in test [8] was “inactive” each time. Besides, the Potency result in test [9], in test [10], in [14], in [15], in [16] and in [17] was “inactive” in each case. For the same compound, the outcome in [4] and in test [5] was inactive.

In the case of `CC(CN(C)C)C(C)(O)Cc1ccc(Cl)cc1` (configuration not stated), the Potency result in test [1], in test [2], in test [3], in test [6], in [7] and in [8] was “inactive” in each case. Further, the Potency result in test [9], in [10], in [18], in [12], in test [13] and in [15] was “inactive” each time. For the same compound, the Potency result in [16], in test [19] and in [17] was “inactive” in each case. Moreover, the outcome in [4] and in [5] was inactive.

On to `O=C(O)c1ccc2cc(O)ccc2c1`, for which the Potency result in [1], in [2], in test [3], in test [6], in test [7] and in [8] was “inactive” throughout. The Potency entry in test [9], in test [10], in [18], in [12], in test [16] and in test [19] was “inactive” throughout. Besides, in [17], the Potency result is “inactive”. For the same compound, the result in [4] and in [5] was inactive.

For the compound `CN1CCN(C2=Nc3ccccc3Oc3ccc(Cl)cc32)CC1`, the Potency result in test [1], in test [2], in [3], in [6], in [7] and in test [8] was “inactive” in each case. Moreover, the Potency entry in test [9], in [10], in [11], in test [13] and in test [19] was “inactive” each time. Moreover, the result in test [4] and in [5] was inactive.

Consider `Oc1c(Br)cc(Br)c2cccnc12`, for which the Potency in test [1] is 2660 nM (active); in test [2], 841 nM (active). The Potency result in test [3], in [6], in test [7], in test [8], in test [9] and in test [10] was “inactive” throughout. Also, the Potency result in test [18], in [11], in test [13], in test [15], in test [16] and in [19] was “inactive” each time. For the same compound, the Potency entry in test [17] is “inactive”. For the same compound, the result in test [4] and in test [5] was inactive.

Take `CC(C)(C)CC(=O)OCC(=O)[C@@]1(O)CC[C@H]2[C@@H]3CCC4=CC(=O)C=C[C@]4(C)[C@H]3[C@@H](O)C[C@@]21C`: the Potency entry in test [1], in [2], in [3], in test [6], in test [7] and in [8] was “inactive” in each case. The Potency result in test [9], in test [10], in test [11], in [12], in test [13] and in test [14] was “inactive” in each case. Besides, the Potency result in test [15], in [16] and in test [17] was “inactive” each time. The outcome in test [4] and in test [5] was inactive.

Consider `CC(C)C(=O)OCc1cccc(OC(=O)[C@@H]2N3C(=O)[C@@H](NC(=O)Cc4ccccc4)[C@H]3SC2(C)C)c1`, for which the Potency result in [1], in test [2], in [3], in test [6], in test [7] and in test [8] was “inactive” each time. For the same compound, the Potency result in test [9], in [10], in [11], in test [12], in test [13] and in [15] was “inactive” each time. Besides, the Potency result in [16], in test [19] and in test [17] was “inactive” in each case. Also, the result in test [4] and in [5] was inactive.

(Values after PubChem BioAssay (Tox21).)
